Results taken from PubChem BioAssay (NCI).
About 83,000 compounds went through this panel and 20% of them were active in at least one assay; those are over-represented in the sample as a whole.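 A percent growth of 40 corresponds to 60% growth inhibition; 0 means no net growth; -100 means all cells died. Active threshold: below 10.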 Calls of active or inactive are those of the source.

What follows are molecules tested on HL-60(TB) leukemia (assay: NCI-60 one-dose screen, 48 h (100 = growth as untreated, 0 = no growth, -100 = all killed)). Conditions: 10 µM unless noted.

Structure (SMILES)	growth
CCOc1ccc(/C=C/C(=O)c2ccccc2)cc1	70.3% (inactive)
CC(C)(C)c1ccc(C(=O)Nc2sc3c(c2C(N)=O)CCC(=O)C3)cc1	3% (active)
COC(=O)/C=C1\S/C(=N\Nc2ccc([N+](=O)[O-])cc2[N+](=O)[O-])N(C2CCCCC2)C1=O	8.63% (active)
Cc1c(C(=O)NCCC(=O)NO)sc2ncnc(Nc3ccc(F)c(Cl)c3)c12	103% (inactive)
